ATXN2 expr inh: ATXN2 expression inhibition; hit rate 0.72% among 360,000; AID 1745845; Potency, µM (doses to about 57 µM), for the others: top-dose activity change, negative = inhibition, most hits filed as inhibitors; HEK-293 ATXN2-luciferase reporter, luminescence, 24 h; also: potency is read from the fitted curve at half-maximal effect; % is scaled to controls: 0 for no effect and ±100 for the full control effect; nearly all actives have a fitted effect of over 55% in size
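ATXN2-luciferase reporter cells (luciferase flanked by upstream and downstream ATXN2 gene portions) were treated 24 h at 37 °C with compounds at up to 57 uM. SteadyGlo luminescence gave expression; GF-AFC fluorescence gave viability.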
A549 tox: kills or reduces viability of A549 cells in Nrf2 counter-screen | A549 ARE-Fluc cells, CellTiter-Fluor viability, 18-24 h | Potency, µM (series often up to 46 µM), inactives show at the top dose activity change, negative = cytotoxicity, usual class: inhibitors | hit rate 0.16% among 390,000 | AID 504648; also: potency is read from the fitted curve at half-maximal effect; % is scaled to controls: 0 for no effect and ±100 for the full control effect
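Cytotoxicity counterscreen: CellTiter-Fluor fluorescence was measured in A549 ARE_Fluc cells after 18-24 h of compound exposure in a concentration series. The subsequent BugLite luminescent read reports ARE-luciferase activity.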
Nrf2 block: inhibitors of Nrf2 signaling; A549 ARE-Fluc reporter, luciferase luminescence, 18-24 h; Potency, µM (top dose mostly 46 µM), for the others: at the top dose activity change, negative = inhibition, actives largely listed as inhibitors; hit rate 2.1% among 360,000; AID 504444; also: potency is read from the fitted curve at half-maximal effect; % is scaled to controls: 0 for no effect and ±100 for the full control effect; nearly all actives have a fitted effect of over 60% in size
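Nrf2 activity is the BugLite luminescence, read 15 min after reagent at room temperature, following CellTiter-Fluor cytotoxicity readout (30 min, 37C). Compound titrations were applied for 18-24 h to 5000 A549 ARE_Fluc cells/well in 5% FBS OPTI-MEM.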
Nrf2 ARE act: Nrf2 pathway activation; Potency, µM (highest dose often 46.1 µM), inactives show top-dose activation, usual class: activators; AID 624171; hit rate 0.31% among 410,000; AREc32 ARE-luciferase reporter (MCF7-derived line), luminescence, 24 h; also: potency is read from the fitted curve at half-maximal effect; % of control where 0% means no effect; nearly all actives have a fitted effect of over 65% in size
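Reporter line AREc32 (ARE-Fluc), seeded overnight in OPTI-MEM with 5% FBS; compound pin-transferred, 24 hr at 37 deg C, 5% CO2; luminescent read-out.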
S2 tox: viability counter-screen for ATXN expression inhibitors | Potency, µM (top dose mostly 56.7 µM), most hits filed as cytotoxic | hit rate 0.49% among 400,000 | S2 cells (HEK-293 line with an ATXN2-luciferase reporter) viability, CellTiter-Fluor protease fluorescence, 24 h; also: potency is read from the fitted curve at half-maximal effect; nearly all actives have a fitted effect of over 40% in size
EBOV entry S4 rt: blocks Ebola virus entry, screen 4 ratio readout; AC50, µM; hit rate 79% among 170; shares compounds with ATXN2 expr inh; AID 1117308; Ebola pseudovirus entry assay, ratio channel; calls by dose curve
EBOV entry S4 bl: blocks Ebola virus entry, screen 4 blue channel readout; shares compounds with ATXN2 expr inh; Ebola virus entry assay, blue channel fluorescence ratio; Channel: blue; calls only; 170 tested, under 10 active; AID 1117309; call rule not given here
EBOV entry S4 grn: blocks Ebola virus entry, screen 4 green channel readout; shares compounds with ATXN2 expr inh; Ebola virus entry reporter assay, green fluorescence channel; Channel: green; calls only; 170 tested, under 10 active; call rule not given here
* hit, by the source's call; [ ] = remark or other dose. Only a sample is shown. Unless noted, calls follow the shape of the dose curve; as a rule, active = well fitted curve in the direction sought with a large enough effect; inconclusive = small, poorly fitted or top-dose-only effect, or another doubt; inactive = no such curve, though single readings can be large; an effect the other way counts as inactive or inconclusive.

CN(C)[C@@H]1C(=O)C(C(N)=O)=C(O)[C@]2(O)C(=O)C3=C(O)c4c(O)cccc4[C@@](C)(O)[C@H]3[C@H](O)[C@@H]12 was read as S2 tox inactive.
For CCOC(=O)[C@]12Cc3c(cc(OC)c(OC)c3OC)[C@H]1N(C)C(=O)c1ccccc12 the results were ATXN2 expr inh 1%, Nrf2 ARE act 13% and S2 tox inconclusive.
Screening CCN(CC)CCN1Cc2ccccc2C1=N returned ATXN2 expr inh 0%, A549 tox -2%, Nrf2 block 23%, Nrf2 ARE act -1% and S2 tox inactive.
`CCCCCCOc1ccc(CN2CCN(C)CC2)cc1` gave ATXN2 expr inh inconclusive, A549 tox -1%, Nrf2 ARE act -1% and S2 tox inactive.
Screening FC(F)(F)c1ccc2c(c1)N(CCCN1CCN(CCCl)CC1)c1ccccc1S2 returned ATXN2 expr inh inconclusive, A549 tox inconclusive, Nrf2 block inconclusive, Nrf2 ARE act 4% and S2 tox inconclusive.
For CC(C)(C)c1ccc(C(=O)NC(=S)Nn2cnnc2)cc1 the results were ATXN2 expr inh 17%, A549 tox -6%, Nrf2 block inconclusive, Nrf2 ARE act 0% and S2 tox inconclusive.
CCc1cccc(NC(=O)C2CCN(S(=O)(=O)c3ccc(Br)s3)CC2)c1 was read as ATXN2 expr inh -34%, A549 tox -11%, Nrf2 block inconclusive, Nrf2 ARE act 6% and S2 tox inconclusive.
Screening C[C@H](N)[C@H](O)c1ccc(O)c(O)c1 returned ATXN2 expr inh -8%, S2 tox inconclusive, EBOV entry S4 rt inactive, EBOV entry S4 bl inactive and EBOV entry S4 grn inactive.
C=C(C)[C@H]1[C@H]2OC(=O)[C@@H]1[C@]1(O)C[C@H]3O[C@]34C(=O)O[C@H]2[C@@]14C was read as S2 tox inactive.
O=C(Oc1ccc([N+](=O)[O-])cc1)N1CCN(Cc2cccc(Oc3ccccc3)c2)CC1 was read as ATXN2 expr inh -13%.
Screening CCC(C)(C)c1ccc(O)cc1 returned ATXN2 expr inh -15%, A549 tox 2%, Nrf2 block 0%, Nrf2 ARE act -1% and S2 tox inactive.
Screening O=C(CSc1nc(-c2cccs2)nc2cc(=O)[nH]n12)Nc1ccc(F)cc1 returned ATXN2 expr inh 7%, A549 tox -6%, Nrf2 block 12%, Nrf2 ARE act inconclusive and S2 tox inactive.
NC[C@H](O)c1ccc(O)c(O)c1 was read as ATXN2 expr inh -21%, A549 tox -7%, Nrf2 block 18%, Nrf2 ARE act 3%, S2 tox inactive, EBOV entry S4 rt inactive, EBOV entry S4 bl inactive and EBOV entry S4 grn inactive.
For CC(C(=O)c1c[nH]c2ccccc12)N1CCOCC1 (stereo not drawn) the results were ATXN2 expr inh -18%, A549 tox 17%, Nrf2 block 4%, Nrf2 ARE act 0% and S2 tox inactive.
For CN(C)C1C(=O)C(C(N)=O)=C(O)C2(O)C(=O)C3=C(O)c4c(O)cccc4C(C)(O)C3CC12 (stereo not drawn) the results were ATXN2 expr inh -6%, A549 tox -15%, Nrf2 block 3%, Nrf2 ARE act 0% and S2 tox inactive.
For COC(=O)C1=C(c2cccc(OCc3ccccc3)c2)C[C@@H]2CC[C@H]1N2C(=O)NCc1ccc(C(F)(F)F)cc1 the results were ATXN2 expr inh -17%, A549 tox -11%, Nrf2 block inconclusive, Nrf2 ARE act 0% and S2 tox inconclusive.
Screening CN(C)C(=O)Oc1ccc(C(=O)c2ccccc2)cc1 returned ATXN2 expr inh 42%, A549 tox 5%, Nrf2 block -29%, Nrf2 ARE act 2% and S2 tox inactive.
For OCCCBr the results were ATXN2 expr inh 2%[116 µM] and S2 tox inactive.
CC(C)c1c(C(=O)NC(c2cccnc2)C(F)(F)F)cnn1-c1nccc(-c2cccs2)n1 (stereo not drawn) was read as S2 tox inactive.
CCN1CCN(S(=O)(=O)c2ccc(Cl)c(C(=O)N(CC)CC(=O)Nc3ccc(OC)cc3)c2)CC1 was read as ATXN2 expr inh inconclusive, A549 tox -1%, Nrf2 block 4%, Nrf2 ARE act 0% and S2 tox inconclusive.
Cc1ccccc1CN1CCc2nc(N3CCN(c4ccccn4)CC3)ncc2C1 was read as ATXN2 expr inh -22%, A549 tox -11%, Nrf2 ARE act -1% and S2 tox inconclusive.
For C#C[C@]1(O)C=C[C@H]2[C@@H]3CCC4=CC(=O)CC[C@@H]4[C@H]3CC[C@@]21CC the results were ATXN2 expr inh -13% and S2 tox inactive.
`O=C1C(=Cc2cn(-c3ccccc3)nc2-c2ccc(OCc3ccc(Cl)cc3)cc2)SC(=S)N1CCS(=O)(=O)O` gave ATXN2 expr inh 7%, Nrf2 ARE act 0% and S2 tox inconclusive.
Screening Cc1ccc([C@H]2C[C@@H](O)[C@H](n3cc(COC(=O)c4ccccc4)nn3)CN2CC2CCCCC2)cc1 returned ATXN2 expr inh 0%, Nrf2 ARE act -1% and S2 tox inactive.
Screening COCCOCCO returned ATXN2 expr inh -5%[116 µM] and S2 tox inactive.
For O=c1oc2cccnc2n1CCS(=O)(=O)c1ccc(F)cc1 the results were ATXN2 expr inh 29%, A549 tox -5%, Nrf2 block -24%, Nrf2 ARE act inconclusive and S2 tox inactive.
O=c1c(C2CC(c3ccc(-c4ccc(Br)cc4)cc3)Cc3ccccc32)c(O)sc2ccccc12 (stereo not drawn) was read as ATXN2 expr inh inconclusive and S2 tox inactive.
